Shown are actives, neighbours in structure and some others; about 1.4% of the full set was active somewhere.
AID504770: growth inhibitors of E. coli YBA685 in a screen for V. cholerae RctB (chromosome II replication) inhibitors; E. coli YBA685 rctB-dependent plasmid, OD600 growth, 3 h; active compounds read low; z-score (concentration not given with the values); actives 0.27% (n = 130,000); in the data active = z-score below about -2, passing the limit was not always enough
Polio RdRp inh: inhibitors of poliovirus RNA polymerase binding and polymerization; P03300; poliovirus polymerase elongation, fluorescence polarization; active compounds read low; % elongation, % (compound at 16.7 µg/mL); actives 0.66% (n = 150,000); in the data active = % elongation below about 90%
MbtI inh: blocks the Mycobacterium tuberculosis siderophore enzyme MbtI; actives 0.89% (n = 100,000); P9WFX0; AID 493033; purified MbtI enzyme, fluorescence intensity read-out; inhibition, % (test concentration not listed); in the data active = inhibition mostly above about 56%, no sharp cut-off; inactive = mostly below about 77%
Target sequence (P9WFX0 whole entry, looked up): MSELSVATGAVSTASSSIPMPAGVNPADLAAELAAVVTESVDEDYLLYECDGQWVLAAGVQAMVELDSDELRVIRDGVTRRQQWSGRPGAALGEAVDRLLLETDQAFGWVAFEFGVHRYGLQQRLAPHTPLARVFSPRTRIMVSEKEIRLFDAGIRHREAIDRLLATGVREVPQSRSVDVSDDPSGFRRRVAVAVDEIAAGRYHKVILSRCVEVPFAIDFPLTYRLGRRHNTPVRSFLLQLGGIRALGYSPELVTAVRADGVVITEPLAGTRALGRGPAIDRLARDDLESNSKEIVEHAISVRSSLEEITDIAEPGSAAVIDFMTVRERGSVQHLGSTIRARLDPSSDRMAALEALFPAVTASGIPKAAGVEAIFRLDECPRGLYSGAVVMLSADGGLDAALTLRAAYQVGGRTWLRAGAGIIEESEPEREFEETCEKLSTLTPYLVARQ
Mtb MenB inh: blocks the Mycobacterium tuberculosis MenB enzyme | P9WNP5 | MenB enzyme assay, absorbance read-out | inhibition, % (no concentration beside the values) | actives 0.43% (n = 100,000) | AID 540299; in the data active = inhibition above about 21%, passing the limit was not always enough
* = called active by the depositor; i = inactive; . = no result shown; ! = not confirmed by another sample.

SMILES | AID504770 | Polio RdRp inh | MbtI inh | Mtb MenB inh
O=C(Nc1ccccc1)Nc1ccc2snnc2c1 | -2.6* | 103 | 8 | 10
CSc1nn(C)c2cnn(C)c(=O)c12 | -0.8 | 55* | 71 | -2
N=C1N=C2C=CC=CN2C(=O)/C1=C\c1ccccc1 | 0.9 | 102 | 102 | -42
COC(=O)c1ccc2c(=O)[nH]c(COC(=O)c3cccnc3Nc3ccccc3OC)nc2c1 | -4* | 103 | -2 | -6
Cc1cccc(-c2nnc(C3CCNCC3)o2)c1 | -0.05 | 102 | 78* | -34
O=C(CSc1ccc2ccccc2c1)N1CCOCC1 | 1.9 | 99 | 7 | -6
CN(C)C(=O)COc1ncnc2ccccc12 | -0.6 | 102 | -1 | .
N#CCCn1c(SCc2ccc(C#N)cc2)nc2ccccc21 | -0.75 | 110 | 7 | -3
Cc1ccc(CNC(=O)CN2NS(=O)(=O)c3ccccc3C2=O)cc1 | -0.1 | 100 | 91* | -8
Cc1ccc2oc(-c3ccccc3C(=O)O)cc(=O)c2c1 | -0.4 | . | . | .
COc1ccc(NC(=O)N(CCN(C)C)Cc2cc3cc(OC)ccc3[nH]c2=O)cc1 | 0.05 | 103 | 80 | 34*
Cc1cc(C)c(C(=O)O)c(=S)[nH]1 | -2.5* | 102 | 89* | -22
CCn1c(C)nc2cc(OC)ccc21 | 0.9 | 102 | 6 | .
O=C1CCCC(O)=C1N=Nc1ccccc1C(=O)O | 0.6 | 97 | 18 | -463
COc1ccc(OCC(=O)NCCO)cc1 | 1.7 | 102 | 14 | 35*
O=C(CC(C(=O)O)N(Cc1ccccc1)Cc1ccccc1)c1ccc(Cl)cc1 (stereo not given) | -2.9* | 96 | . | 86*
CCN(Cc1ccc2c(c1)OCCO2)C(=S)NCc1ccco1 | -0.3 | 97 | 89* | -31
Cc1ccccc1Nc1nn2c(=O)c3ccc(C(=O)NCc4ccccc4)cc3nc2s1 | . | 104 | . | .
COC(=O)Cc1[nH]n(-c2nc3ccccc3s2)c(=O)c1C(C)=O | 0.25 | 107 | . | -11
CN1CCN(C(=S)c2cccc(OCc3ccccc3)c2)CC1 | -0.45 | 101 | 33 | -11
COc1ccc2c(c1)cc1n2CCN=C1N | -1.3 | 89* | . | -5
O=S(=O)(c1ccccc1C(F)(F)F)N1CCNCC1 | 1.2 | 100 | -9 | -18
O=C1C=CC(=O)N1c1ccc2c(c1)OCO2 | -2* | 102 | 99* | 23
COc1cccc(C(=O)N(C)CC(OC)OC)c1 | -0.15 | 97 | -7 | -17
S=c1nc(-c2cccs2)cn[nH]1 | 1.6 | 101 | 74* | -33
SMILES | AID504770 | Polio RdRp inh | MbtI inh | Mtb MenB inh
Cn1c(SCC(=O)NC(=O)Nc2ccccc2F)nc2cc(S(N)(=O)=O)ccc21 | -0.3 | 85* | 96* | -39
Cc1cc(NC(=S)N(C)C)ccc1Br | 1.9 | 97 | 96* | -5
Cc1ccc(C)n1-c1n[nH]c(=S)s1 | -1.8 | 99 | 55 | -26
COc1ccc(-n2nc3c(N4CCCC(C(=O)NCc5ccc(C)cc5)C4)nnc(C)c3c2C)cc1 (stereo not given) | . | 89* | . | .
COCCN=c1scc(-c2cccs2)n1/N=C/c1ccc(N2CCOCC2)cc1 | 0.7 | 102 | -8 | -52
CSc1sc(C(=O)N(C)C)cc1S(=O)(=O)C(C)C | 0.4 | . | . | .
O=C1[C@H]2CSC3(C(=O)c4ccccc4C3=O)N2C(=O)[C@H]2CSC3(C(=O)c4ccccc4C3=O)N12 | -0.35 | 99 | 100* | -5
COc1ccc(CC(=O)Nc2ccc(-c3nnc4n3CCCCC4)cc2)cc1 | -0.7 | 106 | -11 | -11
O=S1NN(c2ccccc2)S(=O)NN1c1ccccc1 (stereo not given) | -0.95 | 72* | 7 | -68
CCOC(=O)c1ccc(NC(=O)CCc2c(C)nc3c(-c4ccc(F)cc4)c(C)nn3c2C)cc1 | . | 104 | . | .
O=C(O)/C=C/c1ccc(/C=N/n2ncc3ccccc32)cc1 | 0.35 | 96 | -35 | -4
CC(C)C(c1nnnn1Cc1ccccc1)N1CCN(c2ccccc2)CC1 (stereo not given) | 0.3 | 98 | -1 | 32*
Cn1c2c(c(=O)n(C)c1=O)C(c1ccccc1)C(C#N)=C(N)O2 (stereo not given) | -2.3 | 85* | . | -19
Cc1ccc(NC(=O)CSc2nc3n[nH]c(C)c3c(=N)n2-c2cccc(C)c2)cc1 | . | 104 | . | .
CC1CCCC(C)N1CCCNC(=O)C1c2ccccc2C(=O)N1CCc1ccc(Cl)cc1 (stereo not given) | -0.65 | 99 | -3 | -20
CCC1CCCCN1C(=O)c1ccccc1F (stereo not given) | -0.75 | 104 | -18 | -7
NC1(N)OC(CN2C(=O)c3ccccc3C2=O)CS1 (stereo not given) | -0.7 | 101 | -5 | 6
COc1ccccc1NC(=O)CSCC(N)=O | 1.1 | 102 | 95* | -24
Cc1ccc(S(=O)(=O)c2[nH]c(-c3ccccc3)nc2SCCC(=O)O)cc1 | . | 110 | . | .
CC(C)CN(CC(C)C)c1nnc(NC(=O)c2csc3c2CCCC3)s1 | -2.2 | 106 | 70 | 2
O=c1[nH]cnc2sc3c(c12)CCCC3 | 1.2 | 101 | 29 | 34*
CCOc1ccc(C2=C(C(C)=O)Sc3nnc(C)n3N2C(C)=O)cc1 | . | 79* | . | .
Cc1cnc(C)c(N(C)C)n1 | 1.1 | 57* | 70 | 31*
CCCCCCCCCCCCCCCCCCc1ccc(C(=O)/C=C/C(=O)O)cc1 | . | 98 | 9 | -4
COCc1nnc(NC(=O)Cc2ccccc2)s1 | -0.5 | 100 | . | -5
SMILES | AID504770 | Polio RdRp inh | MbtI inh | Mtb MenB inh
O=C(CS(=O)(=O)Cc1ccccc1)Nc1ccc2c(c1)OCO2 | -0.95 | 103 | 7 | -16
Cc1ccc(S(=O)(=O)N(CC(=O)NO)Cc2ccccc2)cc1 | -1.1 | 103 | 2 | 5
O=C(Cn1c2ccc(F)cc2c2nc3n(c(=O)c21)CCS3)N1CCCC1 | 2.2 | 103 | 44 | 30*
CCn1cc2c(n1)-c1c(oc(C(=O)Nc3ccc(Cl)cc3)c1C)CC2 | 0.05 | 88* | 10 | 10
O=C1C=CC(=O)c2c(O)cccc21 | 0.85 | 87*! | -21 | 7
Oc1ccc(Cl)cc1Sc1cc(Cl)ccc1O | -7.1* | 107 | . | -36
O=c1nc2ccccn2c2c1c(=O)[nH]c1ccccc12 | 0.1 | 102 | 3 | 62*
CN(C)C1CCS(=O)(=O)C1 (stereo not given) | -0.55 | 102 | -13 | -36
CCc1ccc(NC(=O)Nc2cn(C)c(=O)c3ccccc23)cc1 | . | 70* | . | .
O=S(=O)(NCc1cc(F)cc2c1OCOC2)c1ccc(N2CCOCC2)nc1 | 1.8 | 103 | 8 | 13
O=c1[nH][nH]c(=S)n1C1CC1 | 1.6 | 99 | 71* | 38*!
O=C(c1cc(=O)[nH]c2ccccc12)N1CCCc2ccccc21 | -0.5 | . | -2 | -5
Cn1nc(-c2ccccn2)sc1=S | 1.5 | 100 | 1 | -28
Cc1cc(C)c(C#N)c(SCC(=O)c2cc(C)n(C3CCS(=O)(=O)C3)c2C)n1 (stereo not given) | 0.75 | 107 | -5 | -37
CCn1cc(C(=O)O)c(=O)c2cc(F)c(N3CCN(C(=S)Nc4ccc5c(c4)OCO5)CC3)cc21 | -3* | 99 | -11 | -8
